# According to article PMC10668032, “Altered binding affinity of SIX1-Q177R correlates with enhanced WNT5A and WNT pathway effector expression in Wilms tumor”:
# Over roughly 33,000 sequences, “e-score” has its median near -0.053; the highest 2% begin near 0.38. Only a selection was taken, and the highest values are over-represented in it overall.
# Target: T1, SIX1 homeodomain (reference allele) (human, UniProt Q15475 108-198)
# T1 sequence: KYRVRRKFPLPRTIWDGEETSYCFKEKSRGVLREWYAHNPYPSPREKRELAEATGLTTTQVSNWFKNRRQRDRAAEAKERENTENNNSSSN
# Assay: universal protein binding microarray; Universal all-10-mer PBM (8x60K, AMADID 030236), 300 nM GST-tagged protein, Alexa Fluor 488 anti-GST; buffer, salt, pH and temperature not stated (as in Berger); high values mean tight binding
# Details: protein: ivt; tags: N-terminal GST; dsDNA, one strand shown
# How it was run: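 Binding of GST-tagged homeodomains is given as 8-mer E-scores from the Universal PBM Analysis Suite. The proteins were produced by in vitro transcription/translation, quantified by anti-GST western blot against a recombinant GST standard curve, and applied in duplicate at 300 nM final concentration to universal 'all 10-mer' protein binding microarrays (8×60K format).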
row,Sequence,binding signal
1,CGTATTGA,0.23 ± 0.0207 E-score
2,CTCGGATA,0.375 ± 0.00642 E-score
3,AAATGAGA,0.16 ± 0.0635 E-score
4,AGTATTGG,0.204 ± 0.0532 E-score
5,ATCGTATA,0.324 ± 0.00599 E-score
6,CGACTATC,0.246 ± 0.0396 E-score
7,CAATACCA,0.375 ± 0.0246 E-score
8,GGGTGTCA,0.4698 ± 0.00156 E-score
9,CATTAATA,0.154 ± 0.0188 E-score
10,TCTATACA,0.243 ± 0.0131 E-score
11,CGTAGATA,0.23 ± 0.0417 E-score
12,GTAGATAC,0.289 ± 0.0214 E-score
13,ATAGCACA,0.169 ± 0.00707 E-score
14,TGGATCAA,0.3057 ± 0.00301 E-score
15,GTAACCCA,0.169 ± 0.0635 E-score
16,ATCTCGGG,0.272 ± 0.0234 E-score
17,ATGGATAG,0.247 ± 0.00822 E-score
18,CTATACTC,0.243 ± 0.0735 E-score
19,GATCATGA,0.273 ± 0.0126 E-score
20,AGCGTATA,0.233 ± 0.0627 E-score
21,CTATCCAC,0.219 ± 0.0193 E-score
22,CGTATATA,0.253 ± 0.0289 E-score
23,CGGATCCC,0.399 ± 0.0592 E-score
24,GGGAGATA,0.3342 ± 0.000849 E-score
25,GGATATTA,0.355 ± 0.0417 E-score

row,Sequence,binding signal
1,CTTAGATA,0.19 ± 0.0471 E-score
2,GAGCCATA,0.183 ± 0.0105 E-score
3,ATCCCCTG,0.3344 ± 0.00285 E-score
4,AGCGATCC,0.356 ± 0.0223 E-score
5,ATATAACC,0.177 ± 0.0584 E-score
6,AGATCACG,0.306 ± 0.0143 E-score
7,CGATATCG,0.439 ± 0.0105 E-score
8,AATGATCG,0.152 ± 0.117 E-score
9,ACCCGGAG,0.194 ± 0.0529 E-score
10,AACACCAG,0.164 ± 0.0278 E-score
11,TACTGCAA,0.163 ± 0.0382 E-score
12,ATATCATG,0.458 ± 0.0133 E-score
13,CACACCGG,0.224 ± 0.0376 E-score
14,ACGATCCG,0.425 ± 0.0168 E-score
15,AGGATCTG,0.244 ± 0.0478 E-score
16,GCTATCCC,0.281 ± 0.0159 E-score
17,GGTATGTA,0.2127 ± 0.00178 E-score
18,ATCGAAGG,0.179 ± 0.0692 E-score
19,ATCCCTTG,0.271 ± 0.0326 E-score
20,TACCGCGA,0.25 ± 0.0197 E-score
21,CGCATACC,0.266 ± 0.0145 E-score
22,GGAGACAC,0.219 ± 0.0128 E-score
23,CCCATATC,0.4689 ± 0.00434 E-score
24,ATAGCGGA,0.227 ± 0.0403 E-score
25,ATGATCGA,0.173 ± 0.029 E-score

row,Sequence,binding signal
1,AGATCATA,0.323 ± 0.00987 E-score
2,ATCTATCG,0.23 ± 0.0219 E-score
3,CGGGGAGA,0.182 ± 0.0823 E-score
4,ACTCGGAT,0.38 ± 0.00767 E-score
5,ATATTCCC,0.305 ± 0.0527 E-score
6,ATATGGGA,0.319 ± 0.00531 E-score
7,GATAATCC,0.34 ± 0.0479 E-score
8,AGGTATCG,0.4779 ± 0.00118 E-score
9,ACCCGGGT,0.377 ± 0.0364 E-score
10,AACATATC,0.378 ± 0.0821 E-score
11,ATTGACAC,0.3147 ± 0.00157 E-score
12,CATGGATA,0.3 ± 0.00508 E-score
13,CTATGATC,0.302 ± 0.0116 E-score
14,GTATCGGA,0.451 ± 0.0142 E-score
15,AGCAGTAT,0.313 ± 0.00754 E-score
16,ACCCCCTA,0.258 ± 0.0368 E-score
17,GATCTGCC,0.334 ± 0.00569 E-score
18,ATGTGGTA,0.151 ± 0.00476 E-score
19,AAGATACG,0.322 ± 0.0506 E-score
20,CATCTATC,0.211 ± 0.0124 E-score
21,CGTATCTA,0.349 ± 0.0276 E-score
22,TACCCCAA,0.174 ± 0.0539 E-score
23,CAGTATCC,0.39 ± 0.0154 E-score
24,ATCAGGAG,0.188 ± 0.0305 E-score
25,AAAGATAT,0.351 ± 0.0934 E-score

row,Sequence,binding signal
1,CCCCGCGA,0.229 ± 0.018 E-score
2,TAGATCTA,0.175 ± 0.0374 E-score
3,GGACACCA,0.3862 ± 0.00187 E-score
4,CCTATCGC,0.29 ± 0.0221 E-score
5,AATATACC,0.32 ± 0.0474 E-score
6,ACGCATCT,0.169 ± 0.0233 E-score
7,GATACGGA,0.455 ± 0.00852 E-score
8,ATATCGTG,0.376 ± 0.0365 E-score
9,AGCGTATC,0.411 ± 0.0267 E-score
10,CGGTATAG,0.216 ± 0.0268 E-score
11,GGTGTTGA,0.258 ± 0.0174 E-score
12,GTGTCCGA,0.217 ± 0.0111 E-score
13,AGGTGAGA,0.159 ± 0.0138 E-score
14,GATACAAA,0.252 ± 0.0232 E-score
15,AAGGGATC,0.377 ± 0.0133 E-score
16,TACGTGGA,0.195 ± 0.113 E-score
17,CACATATA,0.165 ± 0.0792 E-score
18,ATTATGCG,0.242 ± 0.0214 E-score
19,ATCCAGTA,0.242 ± 0.0094 E-score
20,ATACTTAG,0.205 ± 0.0528 E-score
21,AGGTGTTG,0.2361 ± 0.00141 E-score
22,CATATCTC,0.342 ± 0.0177 E-score
23,GACCCCGA,0.162 ± 0.0961 E-score
24,CATCCTAC,0.157 ± 0.0313 E-score
25,GATACGCA,0.4207 ± 0.00257 E-score

row,Sequence,binding signal
1,GATCAGGA,0.339 ± 0.0411 E-score
2,GTGTAGTA,0.185 ± 0.0109 E-score
3,ATACCTAT,0.398 ± 0.0488 E-score
4,AGCTGGAT,0.248 ± 0.0399 E-score
5,CGATCACG,0.251 ± 0.0416 E-score
6,GCATATAC,0.227 ± 0.0131 E-score
7,CCGGGTAG,0.162 ± 0.0432 E-score
8,ATGGTGTC,0.435 ± 0.0115 E-score
9,CTATCCGC,0.3601 ± 0.000778 E-score
10,TATACATA,0.246 ± 0.0104 E-score
11,CCATCTAC,0.161 ± 0.00787 E-score
12,ATCATACC,0.351 ± 0.0212 E-score
13,CATATGAC,0.166 ± 0.0391 E-score
14,GACATATC,0.386 ± 0.0597 E-score
15,ATGCGGTA,0.265 ± 0.0333 E-score
16,GTGTTAGA,0.214 ± 0.00425 E-score
17,ATCACACG,0.256 ± 0.0276 E-score
18,CCGATCCA,0.29 ± 0.0686 E-score
19,CCCTGATC,0.33 ± 0.0305 E-score
20,CTATCCTA,0.198 ± 0.0137 E-score
21,GCATCGGA,0.161 ± 0.101 E-score
22,CGGGTGGA,0.236 ± 0.0891 E-score
23,CAATCCAC,0.168 ± 0.0919 E-score
24,AAGTATCA,0.461 ± 0.0304 E-score
25,GAATCCCC,0.23 ± 0.0451 E-score

row,Sequence,binding signal
1,ACACCCTC,0.306 ± 0.00827 E-score
2,GGATAATA,0.328 ± 0.0761 E-score
3,AATGGATA,0.354 ± 0.0168 E-score
4,ACGGTGTA,0.255 ± 0.00781 E-score
5,CGTGATCA,0.181 ± 0.00373 E-score
6,CATACCCC,0.258 ± 0.054 E-score
7,GGATCGGA,0.38 ± 0.0357 E-score
8,AGTATCCC,0.412 ± 0.00869 E-score
9,AACCGGAT,0.316 ± 0.00955 E-score
10,TCGTATCA,0.45 ± 0.0228 E-score
11,CTTGGATC,0.295 ± 0.0145 E-score
12,AGAATCCC,0.175 ± 0.0139 E-score
13,CCCGATCG,0.323 ± 0.0723 E-score
14,ACGATATC,0.454 ± 0.0379 E-score
15,ATATCACG,0.456 ± 0.0263 E-score
16,GATATGAC,0.357 ± 0.048 E-score
17,AGATCAAA,0.188 ± 0.0637 E-score
18,AGATCCCC,0.384 ± 0.0161 E-score
19,GGTTCATA,0.154 ± 0.00678 E-score
20,AGGTGTAC,0.182 ± 0.0154 E-score
21,CTGTATCC,0.387 ± 0.0293 E-score
22,CACGGATC,0.405 ± 0.0341 E-score
23,ATACCCGA,0.407 ± 0.00771 E-score
24,GGTTTCGA,0.172 ± 0.0592 E-score
25,GATATTAC,0.319 ± 0.0605 E-score

row,Sequence,binding signal
1,ATAGAATA,0.162 ± 0.00811 E-score
2,TCGGATAA,0.336 ± 0.0635 E-score
3,GTATGACA,0.153 ± 0.0497 E-score
4,ATACCATC,0.384 ± 0.0257 E-score
5,ACTATCTG,0.178 ± 0.0443 E-score
6,ATACTATC,0.401 ± 0.0105 E-score
7,TACACCTA,0.304 ± 0.0311 E-score
8,ATCAAACC,0.261 ± 0.00716 E-score
9,ACCGATCG,0.272 ± 0.0437 E-score
10,AGTAGATA,0.334 ± 0.0532 E-score
11,TCGATACA,0.348 ± 0.00588 E-score
12,GATCAAGC,0.312 ± 0.00728 E-score
13,AATGGATC,0.35 ± 0.00509 E-score
14,ATATAGTC,0.209 ± 0.0236 E-score
15,AGATCAAC,0.264 ± 0.0411 E-score
16,CGAGGGTA,0.159 ± 0.0143 E-score
17,ATATCAAT,0.421 ± 0.0559 E-score
18,CCGATCGC,0.212 ± 0.0392 E-score
19,ATATCTAC,0.387 ± 0.0445 E-score
20,ATCATTTC,0.1962 ± 0.00187 E-score
21,GGTGATAA,0.154 ± 0.0176 E-score
22,CAGATCCC,0.295 ± 0.0571 E-score
23,CCTACACC,0.163 ± 0.0313 E-score
